Results from the supplement of paper PMC9588786.
Where “and” joins values, the source holds several entries; their conditions need not be identical. Equal entries are not always repeated. ± gives the standard deviation of the averaged measurements.

Tested on: HT-1080
Assay: relative cell viability with RSL3 co-treatment (fraction of control); higher = stronger protection from RSL3-induced ferroptosis (higher viability)
Conditions: 10 µM
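Also: viability read as CCK-8 absorbance at 450 nm in cells co-exposed to the GPX4 inhibitor RSL3, relative to a 0.01% DMSO vehicle control.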

SMILES | relative cell viability
NC(=O)Nc1sc(-c2ccc(F)cc2)cc1C(N)=O | 0.87 ± 0.046
CCn1c2ccccc2c2cc(Nc3ccnc(NCCCN4CCOCC4)n3)ccc21 | 0.64 ± 0.089
COc1cc(F)c(F)c(Nc2ccc(I)cc2F)c1NS(=O)(=O)C1(C[C@H](O)CO)CC1 [Refametinib (RDEA119, Bay 86-9766)] | 0.92 ± 0.01
Cc1cc(NC(=O)c2cccc(NC(=O)/C=C/CN(C)C)c2)ccc1Nc1nccc(-c2cccnc2)n1 | 0.407 ± 0.086
COc1cc(N2CCC(N)CC2)ccc1Nc1ncc(Cl)c(-c2c[nH]c3ccccc23)n1 | 0.24 ± 0.062
CC(C)(C)c1cc(NC(=O)Nc2ccc(-c3cn4c(n3)sc3cc(OCCN5CCOCC5)ccc34)cc2)no1 [Quizartinib (AC220)] | 0.473 ± 0.04
CN(c1ncccc1CNc1nc(Nc2ccc3c(c2)CC(=O)N3)ncc1C(F)(F)F)S(C)(=O)=O | 0.763 and 0.527
Cc1csc(-c2nnc(Nc3ccc(Oc4ncccc4-c4ccnc(N)n4)cc3)c3ccccc23)c1 | 0.56 ± 0.087
O=C1c2ccc(Nc3ccc(F)cc3F)cc2CCc2ccc(OC[C@H](O)CO)cc21 [Skepinone-L] | 0.513 ± 0.12
OC(c1cc(-c2ccc(Cl)cc2)nc2ccccc12)C1CCCCN1 (configuration not stated) [Vacquinol-1] | 0.0533 ± 0.035
C[C@H](Nc1ncnc2nc[nH]c12)c1cc2cccc(Cl)c2c(=O)n1-c1ccccc1 [Duvelisib (IPI-145, INK1197)] | 0.717 ± 0.025
CC(C)n1nc(-c2ccc3oc(N)nc3c2)c2c(N)ncnc21 | 0.787 ± 0.058
NC1(Cc2ccc(Cl)cc2)CCN(c2ncnc3[nH]ccc23)CC1 | 0.473 ± 0.25
O=C(NOCC(O)CO)c1cc(Br)c(F)c(F)c1Nc1ccc(I)cc1F (configuration not stated) | 0.897 ± 0.061
Cc1[nH]c(/C=C2\C(=O)Nc3ccc(S(=O)(=O)N(C)c4cccc(Cl)c4)cc32)c(C)c1C(=O)N1CCN(C)CC1 | 0.547 ± 0.075
CCCCOc1c(C(=O)c2c(F)cc(C)cc2F)c[nH]c2nncc1-2 | 0.903 ± 0.24
C=CC(=O)Nc1ccc(CN2C(=O)N(c3cc(OC)cc(OC)c3)Cc3cnc(Nc4ccc(N5CCN(C)CC5)cc4)nc32)cc1 | 0.56 ± 0.01
O=C(O)CCC(=O)Nc1ccc(Br)cn1 [Bikinin] | 0.723 ± 0.14
COc1cc(OC)c(/C=C/S(=O)(=O)Cc2ccc(OC)c(NCC(=O)O)c2)c(OC)c1 | 0.7 ± 0.026

SMILES | relative cell viability
CS(=O)(=O)c1cccc(CNc2nc(Nc3ccc4c(c3)CCC(=O)N4)ncc2C(F)(F)F)c1 | 0.91 ± 0.085
Cc1c(NC(=O)c2ccc(C(C)(C)C)cc2)cccc1-c1cn(C)c(=O)c(Nc2ccc(C(=O)N3CCOCC3)cc2)n1 | 0.647 ± 0.1
CC(C)(C)c1cnc(CSc2cnc(NC(=O)C3CCNCC3)s2)o1 | 0.573 ± 0.05
Cn1cnc2c(F)c(Nc3ccc(Br)cc3F)c(C(=O)NOCCO)cc21 | 0.827 ± 0.097
O=C1NC(=O)[C@@H](c2cn3c4c(cccc24)CCC3)[C@@H]1c1c[nH]c2ccccc12 [Tivantinib (ARQ 197)] | 0.64 ± 0.085
C=CC(=O)Nc1cccc(Nc2nc(Nc3ccc(Oc4ccnc(C(=O)NC)c4)cc3)ncc2F)c1 | 0.6 ± 0.056
O=c1cc(N2CCOCC2)oc2c(-c3ccccc3)cccc12 | 0.76 ± 0.16
Cc1cc(N2CCOCC2)cc2[nH]c(-c3c(NC[C@@H](O)c4cccc(Cl)c4)cc[nH]c3=O)nc12 | 0.987 ± 0.15
CN1CCC(Nc2nc(Nc3ccc(Oc4ccccc4)cc3)c3c(=O)[nH]cc(Br)c3n2)CC1 | 0.68 ± 0.087
Cc1cc(Nc2nc(N[C@@H](C)c3ncc(F)cn3)ncc2Cl)[nH]n1 | 0.597 ± 0.12
COc1ccc(-c2ccc3c(N4CCOCC4)nc(N4C[C@@H](C)O[C@@H](C)C4)nc3n2)cc1CO | 0.7 ± 0.07
Nc1ccc(-c2ccc3ncc4ccc(=O)n(-c5cccc(C(F)(F)F)c5)c4c3c2)cn1 [Torin 2] | 0.687 ± 0.047
CC(C)NC[C@@H](C(=O)N1CCN(c2ncnc3c2[C@H](C)C[C@H]3O)CC1)c1ccc(Cl)cc1 [Ipatasertib (GDC-0068)] | 0.697 ± 0.12
CN(c1ccccc1CNc1nc(Nc2ccc3c(c2)CC(=O)N3)ncc1C(F)(F)F)S(C)(=O)=O | 0.723 ± 0.045
CCNc1nc(Nc2cc(F)c(C(=O)N3CCOCC3)cc2OC)ncc1C(F)(F)F | 0.69 ± 0.089
Oc1cc(O)cc(/C=C/c2ccc(O)c(O)c2)c1 [Piceatannol] | 0.717 ± 0.04
CCCNC(=O)c1cn2ncnc(Nc3cc(C(=O)NC4CC4)ccc3C)c2c1C | 0.78 ± 0.04
CO[C@@H](C)Cn1c(=O)n(C)c2cnc3ccc(-c4cncc(C(C)(C)O)c4)cc3c21 | 0.457 ± 0.13
